{"source": "PubChem BioAssay AID2263", "about": "(National Center for Advancing Translational Sciences (NCATS), 2010)", "note": "Some of the results follow. Results filed as inconclusive are left out. Activity calls are given as the source filed them. Calls follow the shape of the dose curve; as a rule, active = well fitted inhibition curve with a large enough effect; inconclusive = small, poorly fitted or top-dose-only effect, or effect the other way; inactive = flat fitted curve, though single readings scatter.", "data": [{"molecular_target": "Pyruvate kinase PKM (Homo sapiens) (UniProt P14618)", "sequence (P14618 whole entry, looked up, canonical isoform)": "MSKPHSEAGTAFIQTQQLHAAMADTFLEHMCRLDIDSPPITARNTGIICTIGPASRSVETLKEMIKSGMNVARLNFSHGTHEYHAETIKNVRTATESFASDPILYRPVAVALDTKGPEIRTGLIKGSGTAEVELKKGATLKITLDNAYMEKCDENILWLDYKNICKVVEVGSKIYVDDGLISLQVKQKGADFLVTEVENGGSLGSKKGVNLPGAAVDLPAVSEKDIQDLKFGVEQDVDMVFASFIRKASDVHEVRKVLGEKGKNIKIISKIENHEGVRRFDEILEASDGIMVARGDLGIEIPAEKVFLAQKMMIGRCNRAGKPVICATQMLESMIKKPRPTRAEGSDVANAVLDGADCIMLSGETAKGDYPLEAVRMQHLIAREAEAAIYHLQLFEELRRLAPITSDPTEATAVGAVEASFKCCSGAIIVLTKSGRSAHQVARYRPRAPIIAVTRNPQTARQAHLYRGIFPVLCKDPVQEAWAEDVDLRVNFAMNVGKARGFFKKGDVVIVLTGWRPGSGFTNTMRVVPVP", "assay": "Confirmation Concentration-Response Assay for Inhibitors of Human Muscle isoform 2 Pyruvate Kinase", "conditions": "purified hPK-M2, Kinase-Glo ATP luminescence, 1 h; series mostly up to 57.5 µM; activity change, negative = inhibition: at the top concentration", "source_text": "NIH Chemical Genomics Center [NCGC] Matthew G. Vander Heiden, M.D., Ph.D. [Harvard Medical School, 77 Avenue Louis Pasteur, Boston, MA 02115] MLPCN Grant: 1 R03 MH085679-01 NCGC Assay Overview: Human pyruvate kinase muscle 2 (hPK-M2) enzyme was supplied as a highly purified (>95% pure) preparation from Harvard Medical School and assayed for its ability to generate ATP from ADP using phosphoenolpyruvate (PEP) as a substrate. ATP generation was detected in a coupled reaction by luciferase-mediated luminescence, an ATP-dependent process. Pyruvate kinase substrates, PEP and ADP, were present in the assay at Km and approximately 10-fold below Km respectively. The enzyme was assayed at an intermediate level of activity to screen for both inhibitors and activators.\nNCGC Assay Protocol Summary: Three uL of substrate mix (at r.t.) in assay buffer (50 mM Imidazole pH7.2, 50 mM KCl, 7 mM MgCl2, 0.01% Tween 20, 0.05% BSA) was dispensed into white solid bottom 1,536 well microtiter plates so that the final concentrations of substrates in the assay were 0.1 mM ADP and 0.5 mM PEP. 23 nL of compound were delivered by a pin tool and 1 uL of enzyme mix in assay buffer (4 degree Celsius) was added. […] Two uL of detection mix (Kinase-Glo, Promega; at 4 degree Celsius protected from light) was added and luminescence read by a ViewLux (Perkin Elmer) at 5 second exposure/plate. […]", "values": [{"smiles": "Cc1ccc(-c2nc3ccccn3c2Nc2ccc(F)cc2)o1", "activity change, negative = inhibition": "14% (inactive)"}]}]}
